For eleven substances, GI50 results are on record in ChEMBL document CHEMBL1201862, “PubChem BioAssay data set” (2004).

In all, about 57,000 sequences went through this assay and about 4,100 (7.2%) were called active. No stated cut-off is given here; in the data, active = GI50 up to about 1.1 µM and inactive = higher. A selection follows. Measured potencies and affinities stand elsewhere.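 Dose response: 5 concentrations. Exposure: 48 h. Format: 96-well plates. Endpoint: linear interpolation; highest concentration if not reached. GI50 is the concentration that inhibits growth by half.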

The assay concerns COLO 205. Briefly: NCI tumour cell line growth inhibition, 48 h.
“[Bis(aminomethyl)pentamethylenesilane]dichloropaltinum(II), CHEMBL2146202” yielded a GI50 of 2.07 µM.
As for “[Bis(aminomethyl)tetramethylenesilane]tetrachloropaltinum(IV), CHEMBL2146189”, the figure is 8.51 µM; as for “[Bis(aminomethyl)dimethylsilane]dichloroplatinum (II), CHEMBL2146201”, 24.3 µM.
Next, “cis-Bis[[(trimethylsilyl)methyl]amino]tetrachloroplatinum(IV), CHEMBL2146191”: 2.07 µM; “[Bis(aminomethyl)tetramethylenesilane]dichloropaltinum(II), CHEMBL2146205”: 20.1 µM.
As for “[Bis(aminomethyl)pentamethylenesilane]tetrachloropaltinum(IV), CHEMBL2146204”, the figure is 1.53 µM; as for “[Bis(aminomethyl)ethylmethylsilane]tetrachloroplatinum(IV), CHEMBL2146192”, 5.15 µM; as for “mu-(1,7-nanodiamine-N,N')bis-(cis-aminedichloroplatimum (II)), CHEMBL2146215”, 6 µM.
Take “[Bis(aminomethyl)dimethylsilane]tetrachloroplatinum(IV), CHEMBL2146190”: the GI50 amounted to 11.6 µM.
As for “[Bis(aminomethyl)diethylsilane]tetrachloroplatinum(IV), CHEMBL2146203”, the figure is 11.9 µM; as for CISPLATIN, CHEMBL11359, 13.4 µM.
